The results in this text go back to the supplement of paper PMC6555819.

The subject of the first assay is PXR homodimer (NR concentration 270 nM). Kind of assay: PBM binding z-score (relative to random genomic background probes); higher = stronger binding; sequences stand for … in GC…GCGATTGACAGCGTAGAATGAAGG
Put shortly:
(§1)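 For binding z-scores, the reference was random background probes on custom Agilent 4×180K protein-binding microarrays. These arrays were incubated 1 h with ligand-free nuclear receptor dimers in PBS pH 7.4, 2% milk, 0.02% Triton X-100, 1 mM DTT, 0.2 mg/mL BSA and 0.4 mg/ml salmon testes DNA. Fluorescence was scanned after antibody detection of each partner (one per run) and regression-normalized.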
With AGTCGAAGTTCACTAGGTAACGTAAGATTCAGCT, the PBM binding z-score was found to be 1.18.
GCTAGTTGGTCCGTAAAAGGTCACACACCGGTCG registered a PBM binding z-score of 1.12.
The sequence CGAACTAGGTCAGAACAGGACAGTGAAGGATGAT yielded a PBM binding z-score of -0.0517.
With CGAAATAGGTCAGAACAGGACAGTGAAGGATGAT, the PBM binding z-score was determined as 0.395.
Turning to TAGCCTAGGTCATTCTGGGGCCAGTATAGAAAGC, the PBM binding z-score is -0.248.
On the same count and under the same terms, the value for ATACCAAGGTGATCGTGACGTCGTTGATACTAAC was 0.0409.
As to CGTCCAAGGTCAAGGTTAGTGAAAGAGACTCGAA, the PBM binding z-score amounted to 0.691.
Turning to TCGAGTAGGTTAGTCGGGGGATTCAGCCAACATA, the PBM binding z-score worked out at 0.0667.
GCTCGGAGGGCAAGGTCAGAGCTTTGTCCGTAGA displayed a PBM binding z-score of -0.437.
In turn, CCGAGTAGGTTATGGGGCATTCATGCAACGGTGA displayed a PBM binding z-score of -0.204.
In turn, ACTAGCAGTCCAAGGGTCACTCAAGATTAGTCCG yielded a PBM binding z-score of 0.168.
In turn, ATCGAAAGGTCCTGAGGTGAGTATACAGAAAGGC yielded a PBM binding z-score of -0.0977.
As to AGTCAAAGTTCACTTGGTAACGTAAGATTCAGCT, the PBM binding z-score turned out to be 2.53.
As to TCTAGCACGCCAGAGGGTCACTCAAGAGGTACGG, the PBM binding z-score was -0.773.
The sequence CCAACTAGGTCAAGGTCAAAGTCGGTTTGTGCCA yielded a PBM binding z-score of 2.55.
On the same count and under the same terms, the value for TCAGACAGGTGAAGGTAACACAGGTACGCAGTCG was 0.463; that for TTACCAAGGTGAGCTGAGGTCGTCGATCCAACTC was 0.167.
In the case of TCATATAGGTAAATGCTAGGTGAGAGTCCGATCT, the PBM binding z-score came to 0.158.
In turn, TCTTGTAGATTAAAGGTTAAGAAAGCCGAAGCCT had a PBM binding z-score of 0.203.
For the sequence TCAGACAGGTGCAGGTAACTCAGGTACGCAGTCG, the PBM binding z-score is -0.203.
In the case of CGTCAAAGTTCAACTAAAGTAACGTAAAGCACGC, the PBM binding z-score stood at 3.3.
On to AATACAGGGTCACTAGGCCAGACTAGGTACGAAT, for which the PBM binding z-score is 0.374.
On the same count and under the same terms, the value for TTACCATGGTGAGCTGAGGTCGTTGATCCAACTC was -0.0892; that for CAGCCTAGGTCAGGGCCAGTAAAGGAGGAACGTT was -0.795.
As to TCTTGTAGATCAATAGAGTTTAAGAAAGTGCGCT, the PBM binding z-score amounted to 0.847.
Still for that read-out and setting: under TCGAGGAGGTTACCAATGGGGCATTCAGCTTTCT stands -0.411.
Consider CGTCCAAGGTCAGAGATGTCAGTGAATGCCGAGT, for which the PBM binding z-score came to 1.
In turn, CACACTAGGTCACGAAAGGTCAAAGTCGAATGAC showed a PBM binding z-score of 2.87.
For the sequence GATACAGGGTCAGCTAGAGGCAAGAGTATGGAAA, the PBM binding z-score was -0.207.
For CGAACTAGGTCACAACAGGACAGTGAAGGATGAT, the PBM binding z-score was determined as 0.241.
The sequence ATATGTAGGTTTAGGGTCATTCAGGTTGGTTCGC showed a PBM binding z-score of 4.08.
In turn, CCGACTGGGGCAAGGTTAGCATAACGCACAGCCA gave a PBM binding z-score of -0.316.
As to CGTCCAAGGTCATCGGAGGTCAGTGAAGACAGAT, the PBM binding z-score turned out to be 7.36.
In the case of TCTCGGAGGACACGAAAGGTCAGAGTTCGACATC, the PBM binding z-score was 3.
Still for that read-out and setting: under CCTACTGGCCCACGAAAGGTCATTGATTCAGTGA stands 1.92.
The sequence TCATATAGGTAAAGGCGAAAGTCGAACGATATGA came in with a PBM binding z-score of 0.0413.
The sequence CAAACTAGGTCAGAGAGGTCAAAGTCCGTGCGTA registered a PBM binding z-score of 10.2.
As to TAGCCTAGGTCAGATCGGGCCAGTATCCGCTATA, the PBM binding z-score is -0.885.
CTCGAAAGGCCGGTTGAGGTGAGTATACGGATAA yielded a PBM binding z-score of -0.38.

A further assay relates to RARa:RXR (NR concentration 270 nM, RXRa partner concentration 90 nM). The assay is described as above. Put shortly: as §1
AGTCGAAGTTCACTAGGTAACGTAAGATTCAGCT: the PBM binding z-score was found to be 0.939.
With GCTAGTTGGTCCGTAAAAGGTCACACACCGGTCG, the PBM binding z-score turned out to be 5.63.
On the same count and under the same terms, the value for CGAACTAGGTCAGAACAGGACAGTGAAGGATGAT was 0.927; that for CGAAATAGGTCAGAACAGGACAGTGAAGGATGAT was 1.87.
TAGCCTAGGTCATTCTGGGGCCAGTATAGAAAGC had a PBM binding z-score of 2.76.
ATACCAAGGTGATCGTGACGTCGTTGATACTAAC registered a PBM binding z-score of 0.447.
Same read-out and setting: the value for CGTCCAAGGTCAAGGTTAGTGAAAGAGACTCGAA was 4.34; that for TCGAGTAGGTTAGTCGGGGGATTCAGCCAACATA was 0.615.
The sequence GCTCGGAGGGCAAGGTCAGAGCTTTGTCCGTAGA gave a PBM binding z-score of 2.52.
As for CCGAGTAGGTTATGGGGCATTCATGCAACGGTGA, the PBM binding z-score amounted to 0.175.
For the sequence ACTAGCAGTCCAAGGGTCACTCAAGATTAGTCCG, the PBM binding z-score came to 3.39.
Still for that read-out and setting: the value for ATCGAAAGGTCCTGAGGTGAGTATACAGAAAGGC was 0.895; that for AGTCAAAGTTCACTTGGTAACGTAAGATTCAGCT was 2.62; that for TCTAGCACGCCAGAGGGTCACTCAAGAGGTACGG was 2.37.
As for CCAACTAGGTCAAGGTCAAAGTCGGTTTGTGCCA, the PBM binding z-score is 5.24.
TCAGACAGGTGAAGGTAACACAGGTACGCAGTCG yielded a PBM binding z-score of 1.28.
Take TTACCAAGGTGAGCTGAGGTCGTCGATCCAACTC: the PBM binding z-score was 1.43.
Same read-out and setting: under TCATATAGGTAAATGCTAGGTGAGAGTCCGATCT stands 0.343.
Turning to TCTTGTAGATTAAAGGTTAAGAAAGCCGAAGCCT, the PBM binding z-score stood at 2.09.
For TCAGACAGGTGCAGGTAACTCAGGTACGCAGTCG, the PBM binding z-score is 0.659.
The sequence CGTCAAAGTTCAACTAAAGTAACGTAAAGCACGC yielded a PBM binding z-score of 4.03.
The sequence AATACAGGGTCACTAGGCCAGACTAGGTACGAAT displayed a PBM binding z-score of 3.87.
For the sequence TTACCATGGTGAGCTGAGGTCGTTGATCCAACTC, the PBM binding z-score was 1.14.
Turning to CAGCCTAGGTCAGGGCCAGTAAAGGAGGAACGTT, the PBM binding z-score was 1.08.
On the same count and under the same terms, the value for TCTTGTAGATCAATAGAGTTTAAGAAAGTGCGCT was 0.263; that for TCGAGGAGGTTACCAATGGGGCATTCAGCTTTCT was 1.43.
CGTCCAAGGTCAGAGATGTCAGTGAATGCCGAGT: the PBM binding z-score came out at 2.65.
On the same count and under the same terms, under CACACTAGGTCACGAAAGGTCAAAGTCGAATGAC stands 7.78.
Still for that read-out and setting: under GATACAGGGTCAGCTAGAGGCAAGAGTATGGAAA stands 2.8; under CGAACTAGGTCACAACAGGACAGTGAAGGATGAT, 1.87.
In turn, ATATGTAGGTTTAGGGTCATTCAGGTTGGTTCGC showed a PBM binding z-score of 4.48.
As for CCGACTGGGGCAAGGTTAGCATAACGCACAGCCA, the PBM binding z-score is -0.0446.
On to CGTCCAAGGTCATCGGAGGTCAGTGAAGACAGAT, for which the PBM binding z-score stood at 6.63.
Turning to TCTCGGAGGACACGAAAGGTCAGAGTTCGACATC, the PBM binding z-score was 5.55.
With CCTACTGGCCCACGAAAGGTCATTGATTCAGTGA, the PBM binding z-score came to 5.64.
On the same count and under the same terms, the value for TCATATAGGTAAAGGCGAAAGTCGAACGATATGA was 0.124.
In turn, CAAACTAGGTCAGAGAGGTCAAAGTCCGTGCGTA registered a PBM binding z-score of 6.29.
The sequence TAGCCTAGGTCAGATCGGGCCAGTATCCGCTATA had a PBM binding z-score of 1.1.
The same measure, in the same setting: under CTCGAAAGGCCGGTTGAGGTGAGTATACGGATAA stands 1.91.
